Source: PubChem BioAssay (Broad Institute)
A selection follows.
aSyn UTR act: Activators via SNCA 5'UTR binding, MLPCN; alpha-synuclein 5'UTR reporter, activators screen; activity score, % (tested at 7.5 µM), hits read low; 7.1% of 300,000 active; in the data active = activity score below about -60%
Each line names hits and unclear results; the compound was inactive in the other large screens.

Cn1cccc1C(=O)C(=O)Nc1ccc(Cl)cc1	aSyn UTR act -119
CCCCn1cnc2c(sc3nc4c(cc32)CSC(C)(C)C4)c1=O	aSyn UTR act -104.2
O=C(/C=C/c1ccccc1)NCc1ccco1	aSyn UTR act -72
Cc1ccc2nc(CSc3nc(C)cc(C)c3C#N)[nH]c2c1	aSyn UTR act -70
Cc1cccc(-c2cc3nc4c(c(NCc5ccco5)n3n2)CCCC4)c1	aSyn UTR act -93
CCN(Cc1ccccc1)c1ccc(/C=N/N=C(N)N)cc1	none
Cc1cc(=O)oc2cc(NC(=O)CCOc3ccccc3)ccc12	aSyn UTR act -82
Cc1ccc2nc(Cc3ccc(N)cc3)oc2c1	aSyn UTR act -108
CC(=O)Oc1ccc(C(=O)Cc2ccc3ccccc3n2)c(O)c1C	aSyn UTR act -143
Cc1ccsc1/C=N/NC(=O)c1ccc2ccccc2c1	aSyn UTR act -216
O=[N+]([O-])c1ccc2c(c1)nc1n2CCN(C2CCCCC2)C1	aSyn UTR act -127
COc1c(O)ccc(/C=C(\C#N)c2nc3ccccc3[nH]2)c1[N+](=O)[O-]	aSyn UTR act -92
FC(F)(F)c1nc2ccccc2n2c(-c3ccc(Cl)cc3)nnc12	none
COc1ccc(CSc2nnc(-c3ccncc3)n2C)cc1F	aSyn UTR act -93.9
Clc1ccc2nc(N3CCCCC3)sc2c1	aSyn UTR act -148.4
COc1cccc(-n2cc3c(=O)n(C)c(=O)n(C)c3c2)c1	aSyn UTR act -86
CSc1nnc(NC(=O)c2ccc3c(c2)OCO3)s1	none
COc1cc(OC)cc(C(=O)Nc2nc3ccccc3[nH]2)c1	aSyn UTR act -189
CC(=O)c1ccc(NC(=O)C(C)Sc2nnc(C3CCCCC3)o2)cc1 (stereo unspecified)	aSyn UTR act -128
Cc1ccc(C(=O)NC(=C(Cl)Cl)S(=O)(=O)c2ccc(C)cc2)cc1	aSyn UTR act -72.2
O=C(CN1CCCCC1)Nc1nc(-c2ccccc2)cs1	aSyn UTR act -77
Cc1ccnc(NC(=O)CCCc2ccccc2)c1	aSyn UTR act -181.6
CC(=O)c1c(CSc2ccccc2)oc2ccc(O)c(CN(C)C)c12	aSyn UTR act -62.7
CS(=O)(=O)N1CCN(c2nc3ccccc3s2)CC1	aSyn UTR act -80
O=c1oc2ccc3ccccc3c2cc1-c1nc2ccccc2o1	aSyn UTR act -87
CCOc1ccc(S(=O)(=O)Nc2cc(OC)ccc2OC)cc1	none
C/C(=N\NC(=S)Nc1cccc(C)c1)c1ccco1	aSyn UTR act -189
Nc1nn(-c2cccc(F)n2)cc1-c1ccccc1	aSyn UTR act -113
CCCCN(C)C(=O)CCC(=O)Nc1ccc2nc(N3CCOCC3)cc(C)c2c1	aSyn UTR act -76
O=C(NC1CCCCC1)N1CCc2ccccc2C1	aSyn UTR act -85.3
Cc1cccc2nc(COc3ccc4ccccc4c3Br)cn12	aSyn UTR act -203
COc1ccc(-n2c(-c3ccc(Br)cc3)c[n+]3c2CCc2ccccc2-3)cc1	aSyn UTR act -91
Cc1cc(C(=O)Nc2sc(C)c(-c3ccc(F)cc3)c2C(N)=O)no1	aSyn UTR act -200
COc1ccc(C)cc1NC(=O)c1cc2ccccc2o1	aSyn UTR act -147
CC(C)COCc1ccc(O)c2ncccc12	none
CC(=O)N1N=C(c2ccc(C)cc2)CC1c1ccc2c(c1)OCO2 (stereo unspecified)	aSyn UTR act -133
O=C(Nc1cccc(-c2cnc3ccccc3n2)c1)c1ccco1	aSyn UTR act -80
Cc1ccc(-n2c(C)c(C)c3c(NCCCO)ncnc32)cc1	aSyn UTR act -164.9
Cc1c(C(=O)N(C)c2cccc(Cl)c2)cnn1-c1ccccc1	aSyn UTR act -104
CCc1[nH]nc(C(=O)N/N=C/c2ccncc2)c1C	aSyn UTR act -70
O=c1/c(=C\c2ccc(F)cc2)sc2n1CCCN=2	aSyn UTR act -201
COc1ccc(-n2c(SCC(=O)Nc3ccc(Br)cc3)nc(O)cc2=O)cc1	aSyn UTR act -118.9
CCCOc1ccc(NC(=O)c2cc3cc(C)ccc3[nH]2)cc1	aSyn UTR act -71
N/C(=N\OC(=O)c1ccc2ccccc2c1)c1cccc([N+](=O)[O-])c1	aSyn UTR act -67
Cc1ccc(OCC(=O)O/N=C(\N)c2cccnc2)cc1	aSyn UTR act -88
O=C1C[C@H]2[C@H](CO)[C@@H](OC(=O)c3ccc(-c4ccccc4)cc3)C[C@H]2O1	aSyn UTR act -87
COc1ccc(-c2oc3ncn(CCN4CCOCC4)c(=N)c3c2-c2ccc(OC)cc2)cc1	none
CNc1ccc(/C=C2\COc3ccccc3C2=O)cc1[N+](=O)[O-]	aSyn UTR act -118
Cc1ccc(NC(=S)NNC(=O)Nc2ccccc2)cc1	aSyn UTR act -132
Clc1ccccc1OCCCOc1cccc2cccnc12	aSyn UTR act -118
Cc1ccc(C2=Nc3ccccc3SC(c3cccc([N+](=O)[O-])c3)C2)cc1 (stereo unspecified)	aSyn UTR act -113
CCOc1ccc(N/C(N)=N/c2nc(CSc3nnc(C)s3)cc(=O)[nH]2)cc1	none
COC(=O)c1ccc(NC(=O)C2CCCO2)cc1 (stereo unspecified)	aSyn UTR act -64
c1ccc2sc(NC3=NCN(CC4CCCO4)CN3)nc2c1 (stereo unspecified)	aSyn UTR act -85.8
Nc1ccc2nc(-c3ccc(Cl)cc3)[nH]c2c1	aSyn UTR act -175.6
Cc1cc2n(n1)SC(Nc1cccc3ccccc13)N2 (stereo unspecified)	aSyn UTR act -93.9
COc1ccc(C2=NN(C(=O)COc3ncnc4ccccc34)C(c3ccco3)C2)cc1 (stereo unspecified)	none
CCOc1cc(/C=C2/NC(=O)N(CC(=O)OC)C2=O)ccc1O	aSyn UTR act -66
Cc1ccc(CSc2nnc(-c3ccccn3)n2C)cc1	aSyn UTR act -93
CN(C)CCN(C(=O)c1cccs1)c1nc2cc3c(cc2s1)OCCO3	aSyn UTR act -105.7
O=C(/C=C/Nc1ccc(F)c(Cl)c1)c1ccco1	aSyn UTR act -147.8
COc1cccc(NC(=O)CNC(=O)c2ccccc2)c1	aSyn UTR act -66
c1cc2c(cc1C1=NNC(=NC3CC3)SC1)OCCO2	none
CCCCOC(=O)Nc1ccc2c(C)cc(=O)oc2c1	aSyn UTR act -145
O=C(Nc1ccccn1)c1ccc(-c2ccccc2)cc1	none
COc1cc(/C=N/NC(=O)c2ccccn2)cc2c1OCO2	aSyn UTR act -95
Fc1ccc2nc(N3CCOCC3)sc2c1	aSyn UTR act -131
CCOc1ccc(NC(=O)N2CCC(c3nc4ccccc4[nH]3)CC2)cc1	aSyn UTR act -71
O=C(NCc1cccs1)c1ccc(N2CCCC2=O)cc1	aSyn UTR act -106
COc1ccc(-c2cn3c(C)c(C(=O)NC(C)(C)C)sc3n2)cc1	aSyn UTR act -229
CCc1c(C)nc2cc(-c3ccccc3)[nH]n2c1=O	aSyn UTR act -110.0
C#CC(=O)N(c1cccc(OC)c1)C(C(=O)NC1CCCC1)c1cccs1 (stereo unspecified)	none
Cc1cc(C(=O)CN2CCCCC2)c(C)n1-c1ccc(F)cc1	aSyn UTR act -129
CC1CCCN(c2ccc(C(=O)NCc3ccccc3)cn2)C1 (stereo unspecified)	aSyn UTR act -103
Cc1ccc(N2C(=O)c3n[nH]c(C)c3C2c2ccco2)cc1 (stereo unspecified)	aSyn UTR act -65.2
Cc1ccc(NC(=O)c2cc3cccc([N+](=O)[O-])c3[nH]2)cc1	aSyn UTR act -110
Clc1ccc(-c2nc(C3CCCCC3)no2)cc1	aSyn UTR act -159.9
Cc1cc(C(=O)CSc2nncs2)c(C)n1-c1ccc2c(c1)OCO2	aSyn UTR act -153
O=Cc1cc2cc3c(cc2nc1Cl)OCCO3	aSyn UTR act -61.5
O=C(CSc1nnc2ccccn12)Nc1ncc(Cl)cc1Cl	aSyn UTR act -78.2
O=C(CCc1nc2ccccc2s1)OCC(=O)c1ccccc1	aSyn UTR act -99.9
CC1=[N+](CC(=O)c2ccccc2)CCn2cccc21	aSyn UTR act -110
